Bioassay records: PubChem BioAssay, several laboratories
Sampled rows, rich in hits. Any-hit rate of the full collection: about 3.6%.
NadD inh = inhibitors of Staphylococcus aureus NadD; purified NadD enzyme, colorimetric absorbance read-out; inhibition, % at 20 µM; 360,000 compounds, 0.78% hits; in the data active means inhibition above about 26%
Myeloid diff MLP = promotes myeloid progenitor differentiation | ER-HoxA9 myeloid progenitors, lysozyme-GFP differentiation, flow cytometry | calls only at 10 µM | 360,000 compounds, 1% hits;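 active means normalized GFP-positive differentiation at or above the plate's own cutoff, the solvent-only control mean plus 3 SD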;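 further: cells exposed to compound for four days before flow analysis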
CRFBP-R2 block = blocks CRF-induced signaling of the CRF-BP/CRF-R2 complex; HEK293 CRF-R2/CRF-BP, CRF-induced calcium fluorescence; inhibition, % at 11.8 µM; 350,000 compounds, 0.59% hits; AID 588475;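 active means inhibition of the ligand-induced calcium signal above about 50% at the single tested concentration, limit read from the data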
CendR NRP1 mod = modulators of CendR peptide binding to human neuropilin-1; O14786; FAM-RPARPAR peptide binding to NRP-1, fluorescence polarization; inhibition, % at 25 µM; 360,000 compounds, 0.85% hits;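 active means inhibition or corrected inhibition above about 18%, plus a signal ratio from 0.5 to 1.5, limit read from the data, passing the limit was not always enough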
Target sequence (O14786 whole entry, looked up): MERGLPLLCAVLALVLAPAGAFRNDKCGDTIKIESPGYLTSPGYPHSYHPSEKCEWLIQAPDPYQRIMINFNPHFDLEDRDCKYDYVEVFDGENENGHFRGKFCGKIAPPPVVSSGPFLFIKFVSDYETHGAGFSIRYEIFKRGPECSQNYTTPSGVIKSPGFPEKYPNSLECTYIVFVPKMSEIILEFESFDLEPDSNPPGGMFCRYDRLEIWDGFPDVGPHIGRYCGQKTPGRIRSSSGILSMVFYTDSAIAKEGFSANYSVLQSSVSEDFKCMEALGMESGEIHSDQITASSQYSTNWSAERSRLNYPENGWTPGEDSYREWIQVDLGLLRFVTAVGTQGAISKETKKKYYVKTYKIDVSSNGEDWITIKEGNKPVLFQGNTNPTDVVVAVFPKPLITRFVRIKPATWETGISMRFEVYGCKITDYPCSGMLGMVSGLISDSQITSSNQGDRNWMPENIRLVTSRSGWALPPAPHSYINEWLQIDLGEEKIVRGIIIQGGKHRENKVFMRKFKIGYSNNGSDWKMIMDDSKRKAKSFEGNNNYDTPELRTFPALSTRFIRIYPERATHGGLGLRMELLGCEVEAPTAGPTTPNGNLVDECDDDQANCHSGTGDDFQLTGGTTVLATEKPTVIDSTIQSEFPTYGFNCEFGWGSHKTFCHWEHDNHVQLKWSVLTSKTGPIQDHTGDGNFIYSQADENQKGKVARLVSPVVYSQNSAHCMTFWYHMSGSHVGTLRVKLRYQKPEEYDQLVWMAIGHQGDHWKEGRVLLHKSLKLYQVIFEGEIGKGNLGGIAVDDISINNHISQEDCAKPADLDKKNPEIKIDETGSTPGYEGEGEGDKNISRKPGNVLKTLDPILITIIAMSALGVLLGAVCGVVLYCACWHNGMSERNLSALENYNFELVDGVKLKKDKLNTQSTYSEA
FAS TE block = inhibitors of human fatty acid synthase thioesterase domain. AID 602261. 360,000 compounds, 0.67% hits. P49327. recombinant FAS-TE, OMFH fluorogenic substrate, fluorescence endpoint. inhibition, % at 15 µM;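 active means compounds whose normalised, plate-corrected inhibition of enzyme fluorescence in the single-dose primary screen is 50% or more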
NadD inh conf = confirmation of Staphylococcus aureus NadD inhibitors | 2,000 compounds, 13% hits | inhibition, % at 20 µM | purified S. aureus NadD, colorimetric enzyme assay | shares compounds with NadD inh; in the data active means inhibition mostly above about 42%, no sharp cut-off; inactive means mostly below about 42%
Of the large screens only hits and unclear results are named; the others gave an inactive call (follow-up assays come after a bar, where shown).

COc1ccc(C(=O)NC2CC3CCCC(C2)N3Cc2ccccc2)cc1OC (stereo not given)	none
Nc1nonc1-n1nnc(C(=O)N/N=C/c2ccc(Br)cc2)c1CSC1=NCCS1	NadD inh 32 | NadD inh conf inactive
CCc1ccc([C@@H]2C[C@H]3[C@@H](CN2S(=O)(=O)c2ccc(C)cc2)C(=O)C[C@@H](c2ccccc2F)N3S(=O)(=O)c2ccc(C)cc2)cc1	none
O=C(NCc1ccco1)c1cccc2c1C(=O)c1ccc(N3CCC(Cc4ccccc4)CC3)cc1S2(=O)=O	NadD inh 39 | NadD inh conf inactive
CCOC(=O)NC(=O)C(=CNc1ccccc1C)C(=O)NC(=O)OCC	none
COc1ccc2c(c1)N(C)/C(=C1/SC(=NCc3ccccc3)N(c3ccccc3)C1=O)S2	NadD inh 30.6, CendR NRP1 mod 26.6 | NadD inh conf inactive
CCc1cc2c(=O)nc3n(c2s1)Cc1ccccc1/C3=C(/O)c1ccccc1Cl	NadD inh 32 | NadD inh conf inactive
CC(C)(C)C(c1nc2ccccc2[nH]1)n1c(-c2cc(Cl)cc(Cl)c2)nc2ccccc21 (stereo not given)	none (no result: NadD inh, CRFBP-R2 block, FAS TE block)
Cc1nc2c(o1)C(=O)c1ccccc1C2=Nc1ccccc1	none (no result: Myeloid diff MLP)
Cc1ccccc1NC(=O)c1cc(S(=O)(=O)c2ccccc2)ccc1Cl	none
COc1ccc(-c2c(-c3ccc(S(C)(=O)=O)cc3)sc3ccc(OC)cc23)cc1	none
CCN1CCN(S(=O)(=O)c2ccc(Cl)c(C(=O)Nc3nnc(C)s3)c2)CC1	none
COc1ccccc1NC(=O)COc1ccccc1C(=O)c1cnn(-c2ccccc2)c1	none
Cc1ccc(CS(=O)Cc2ccc(C(=O)NC3CCC(C)CC3)o2)cc1 (stereo not given)	none
CC(CN1CCCCC1)OC(=O)c1ccc2c(c1)OCCO2 (stereo not given)	none
NNC(=O)c1ccc(CN2C(=O)c3cccc4cccc2c34)cc1	none
O=C(O)COc1ccccc1/C=N/NC(=O)c1cc(-c2ccc(Cl)cc2)nc2ccccc12	NadD inh 23.7 | NadD inh conf 53.0
CCCCC(=O)Nc1nc(C)c(-c2csc(Nc3cc(OC)ccc3OC)n2)s1	Myeloid diff MLP inconclusive
Cc1ccc(OCc2ccc(C(=O)Nc3nc4ccccc4n3Cc3ccccc3)o2)c([N+](=O)[O-])c1	NadD inh 34 | NadD inh conf inactive
Cc1cc(Br)cn2c(Cc3ccsc3)c(-c3ccco3)nc12	none (no result: CRFBP-R2 block)
COCCNC(=O)C1(C)CCCN(C(=O)c2cccc(C(F)(F)F)c2)C1 (stereo not given)	none (no result: CRFBP-R2 block)
COc1ccc(-c2csc(Nc3ccc(S(N)(=O)=O)cc3)n2)cc1	NadD inh 45 | NadD inh conf inactive
Cc1ccc2oc(-c3cccc(NC(=S)NC(=O)/C=C/c4ccco4)c3)nc2c1	NadD inh 31.9 | NadD inh conf inactive
C[C@H](CO)N1C[C@H](C)[C@@H](CN(C)Cc2ccncc2)Oc2c(NS(=O)(=O)c3cccs3)cccc2C1=O	none
CCOc1ccc2nc(N3C(=O)/C(=C/c4ccccc4)NC3=S)sc2c1	NadD inh 32.9 | NadD inh conf inactive
CN1CCN(S(=O)(=O)c2ccccc2)C(c2ccccc2)C1 (stereo not given)	none
COc1ccc2c(c1)CCCC21NC(=O)NC1=O (stereo not given)	none
Cc1cccc(N2CCN(c3ccc4cc(S(=O)(=O)N5CCCCC5)ccc4n3)CC2)c1C	NadD inh 28.7 | NadD inh conf inactive
Cc1[nH][nH]c(=O)c1C(c1c(C)[nH][nH]c1=O)c1cn(Cc2cccc3ccccc23)c2ccccc12	NadD inh 46, Myeloid diff MLP inconclusive | NadD inh conf 67
CCC(=O)N(Cc1ccc2c(c1)OCO2)Cc1cc2cc(OC)ccc2[nH]c1=O	NadD inh 32.5 | NadD inh conf inactive
Cc1ccc(C)c(N2CCN(c3ccc4cc(S(=O)(=O)N5CCCCC5)ccc4n3)CC2)c1	NadD inh 31.8 | NadD inh conf inactive
Cc1ccc(-c2cc(C(=O)Nc3ccc(S(=O)(=O)Nc4ncccn4)cc3)c3ccccc3n2)cc1	NadD inh 33.5 | NadD inh conf inactive
COc1ccccc1NC(=O)C/C(N)=N/OCC(=O)Nc1cccc(Cl)c1	none
O=[N+]([O-])c1cccc(SSc2cccc([N+](=O)[O-])c2)c1	NadD inh 44.2 | NadD inh conf 57.8
